These results are taken from PubChem BioAssay (NCI).

The panel holds about 83,000 compounds, 20% with a hit somewhere; the sample as a whole holds those more often.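 For each line, cells grew in 96-well plates with the test compound present at a single concentration for 48 hours.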 Values without a mark were called inactive. Activity calls are given as the source filed them. How the source made its calls: active means growth percent below 10; inactive means the rest.

The test system of the first experiment is MOLT-4 leukemia. In words: NCI-60 one-dose screen, 48 h (100 = growth as untreated, 0 = no growth, -100 = all killed). The conditions noted are these: 10 µM unless noted.
For the molecule `CCN(CC)CCCN1C(=O)c2c(c(C)c3c(oc4ccc(O)cc43)c2C)C1=O`, the growth is 83.2%. On the same count and under the same terms, in the case of `O=[N+]([O-])c1ccc(-c2cn3nc(-c4c[nH]c5ccccc45)sc3n2)cc1` it was 88.6%; in that of `Cc1nc2ccccc2c(/C=C/c2ccccc2)c1C(=O)/C=C/c1ccccc1`, 10.8%.

Take `O=C1Nc2c(C(=O)O)cccc2/C1=N/c1n[nH]c(=S)s1`: the growth was 90%.

On to `CC(=O)Oc1ccc(OC(C)=O)c2ccccc12`, for which the growth is -13.9% (active). The same measure, in the same setting: then `COC(=O)/C=C1/SC(=Nc2ccc([N+](=O)[O-])cc2)N(CCc2c[nH]c3ccc(O)cc23)C1=O`, with 10.9%. The same measure, in the same setting: then `[2H]C([2H])([2H])Oc1ccc(F)cc1/C=C/C(=O)/C=C(/C=C/c1cc(F)ccc1OC([2H])([2H])[2H])OB(F)F`, with 4.82% (active); and `Nc1c(C(=O)Nc2cccc(Cl)c2)sc2nc3c(cc12)CCCC3`, with 84.8%; and `NS(=O)(=O)c1ccc(C(=O)NN2C(=O)c3c(Br)c(Br)c(Br)c(Br)c3C2=O)cc1`, with 100%. As to `Cc1c(Cl)cccc1C(=O)Nc1nc2c(s1)CN(C(=O)c1ccc(C(F)(F)F)cc1)CC2`, the growth was 21.8%. `CCCCCN(CCCCC)CC(O)c1cc(C)c2ccc3cc(C(C)C)ccc3c2c1` (stereo unspecified): the growth is -21.5% (active). The same measure, in the same setting: then `CCC1S/C(=N\N=C(\C)c2cc3cc(Cl)ccc3o2)N(c2ccccc2)C1=O` (stereo unspecified), with 36.4%; and `CN1C(=O)/C(=C/c2ccc(C(=O)Nc3ncc(Cc4cccc(Cl)c4)s3)cc2)SC1=S`, with 52.4%. The same measure, in the same setting: in the case of `O=C(NCc1cccc(CNC(=O)Nc2nc3ccccc3[nH]2)c1)Nc1nc2ccccc2[nH]1` it was -16.1% (active); in that of `COc1ccc(Cn2cc3c(c2-c2ccccc2)CCc2cnoc2-3)cc1`, 25.5%; in that of `Cc1ccc(CNc2c3ccccc3nc3ccccc23)cc1`, 4.29% (active).

For `FC(F)(F)c1ccc(Cn2cc(CSc3nc4ccccc4s3)nn2)cc1`, the growth is 98.1%. Still for that read-out and setting: then `COc1cc(OC)c2sc(-c3ccc(-n4cncc4-c4cc(OC)c(OC)c(OC)c4)cc3)nc2c1`, with 32.1%. The same measure, in the same setting: in the case of `C#CCn1cnc2cnc(Nc3cccc(NC(=O)C=C)c3)nc21` it was 8.28% [6.25 µM] (active); in that of `CC(=O)/C(=C/c1ccc([N+](=O)[O-])cc1)C(=O)c1ccccc1`, 21.4%; in that of `CCOC(=O)/C=C1\S/C(=N\Nc2cc(=O)[nH]c3ccccc23)N(c2ccccc2)C1=O`, 103%. As to `Cc1ccc(/C=C/C(=O)c2ccc(-n3cc(CN4CCN(c5cc6c(cc5F)c(=O)c(C(=O)O)cn6C5CC5)CC4)nn3)cc2)cc1`, the growth is 86%.

The next experiment has as its system SR leukemia. The experiment is described as above. The conditions noted are these: 10 µM unless noted.
Take `CCN(CC)c1ccc(/C=N/NC(=O)Cc2ccc(Nc3ccnc(C(F)(F)F)c3)cc2)c(O)c1`: the growth is 19.7%.

On to `Cc1cc2c(cc1C)N(C(=O)CCl)CC(=O)N2`, for which the growth is -8.95% (active). Still for that read-out and setting: in the case of `C#CC#CC#CC#CC#CC#CC#CC#CC[C@@H]1OC[C@@H](COC(=O)O[C@@H](C(=O)O[C@H]2C[C@@]3(O)[C@@H](OC(=O)c4ccccc4)[C@@H]4[C@]5(OC(C)=O)CO[C@@H]5C[C@H](O)[C@@]4(C)C(=O)[C@H](OC(C)=O)C(=C2C)C3(C)C)[C@@H](NC(=O)c2ccccc2)c2ccccc2)O1` it was 3.63% (active); in that of `C/C=C(\C)C(=O)N[C@H]1C(O)C[C@]2(C)C3CC[C@@]4(C)C(CC[C@@H]4C(C)N(C)C)C3CCC2C1O` (stereo partly specified), -30.4% (active); in that of `CSc1nn2c(-c3ccc4ccccc4c3)ccnc2c1C#N`, 13.8%. As for `CCOC(=O)c1c(C)c2c(n1Cc1ccccc1)CSCC2=O`, the growth is -2.43% [100 µM] (active). Turning to `N#C/C(=C\C=C\c1ccc(-c2cc(Cl)ccc2Cl)o1)c1nc2ccccc2s1`, the growth was 92.7%. Consider `CCn1cc(CNc2ccc(C(=O)Nc3cc4cc(OC)c(OC)cc4c(C)n3)cc2)cn1`, for which the growth is 12.2%. Still for that read-out and setting: in the case of `N#Cc1c(-c2ccccc2)nc(SCc2nnc(-c3ccc(Cl)cc3)o2)[nH]c1=O` it was 105%. On to `O=P(O)(O)OCC1OC(n2cnc3c(NCc4ccco4)ncnc32)C(O)C1O` (stereo unspecified), for which the growth was 27.1%. Still for that read-out and setting: in the case of `CCN(CC)CCCN1C(=O)c2c(c(C)c3c(oc4ccc(O)cc43)c2C)C1=O` it was 19.1%; in that of `O=[N+]([O-])c1ccc(-c2cn3nc(-c4c[nH]c5ccccc45)sc3n2)cc1`, 92.2%; in that of `O=C1Nc2c(C(=O)O)cccc2/C1=N/c1n[nH]c(=S)s1`, 84.6%.

For `CC(=O)Oc1ccc(OC(C)=O)c2ccccc12`, the growth was 56.8%. The same measure, in the same setting: then `COC(=O)/C=C1/SC(=Nc2ccc([N+](=O)[O-])cc2)N(CCc2c[nH]c3ccc(O)cc23)C1=O`, with -22.5% (active). `[2H]C([2H])([2H])Oc1ccc(F)cc1/C=C/C(=O)/C=C(/C=C/c1cc(F)ccc1OC([2H])([2H])[2H])OB(F)F`: the growth was 22.7%. Same read-out and setting: then `Nc1c(C(=O)Nc2cccc(Cl)c2)sc2nc3c(cc12)CCCC3`, with 53.9%; and `NS(=O)(=O)c1ccc(C(=O)NN2C(=O)c3c(Br)c(Br)c(Br)c(Br)c3C2=O)cc1`, with 94.5%; and `CCCCCN(CCCCC)CC(O)c1cc(C)c2ccc3cc(C(C)C)ccc3c2c1` (stereo unspecified), with -12.9% (active). Same read-out and setting: in the case of `CCC1S/C(=N\N=C(\C)c2cc3cc(Cl)ccc3o2)N(c2ccccc2)C1=O` (stereo unspecified) it was 85.1%; in that of `COc1cc(OC)c2sc(-c3ccc(-n4cncc4-c4cc(OC)c(OC)c(OC)c4)cc3)nc2c1`, 17.3%; in that of `C#CCn1cnc2cnc(Nc3cccc(NC(=O)C=C)c3)nc21`, 4.73% [6.25 µM] (active). Still for that read-out and setting: then `CCOC(=O)/C=C1\S/C(=N\Nc2cc(=O)[nH]c3ccccc23)N(c2ccccc2)C1=O`, with 96.6%.

As for `Cc1ccc(/C=C/C(=O)c2ccc(-n3cc(CN4CCN(c5cc6c(cc5F)c(=O)c(C(=O)O)cn6C5CC5)CC4)nn3)cc2)cc1`, the growth is 63.2%.
